The source made the active and inactive calls. The calls were made as follows: active = hit-call score of the fitted dose curve at least 0.9, where 1 is the maximum; inactive = score below 0.9.

Read-out in experiment [1]: TIMP metallopeptidase inhibitor 2 (TIMP2), TIMP2 (gene 7077)
The experiment is described as follows: BSK_KF3CT_TIMP2: BioMAP Diversity Plus: KF3CT Assay for TIMP metallopeptidase inhibitor 2 (TIMP2) Biomarker Activity (AID 2283071). The settings on record: primary human keratinocytes with fibroblasts; actives raise or lower the signal. A digest of the protocol:
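TIMP-2 measured by ELISA at 24 h in human keratinocyte/fibroblast primary co-cultures exposed to chemicals. Both increases and decreases were fitted against DMSO. Parallel cultures were stained with SRB for total protein as an overt-cytotoxicity check.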

Read-out in experiment [2]: Transforming growth factor beta 1 (TGFb1), TGFB1 (gene 7040)
The experiment is described as follows: BSK_KF3CT_TGFb1: BioMAP Diversity Plus: KF3CT Assay for Transforming growth factor beta 1 (TGFb1) Biomarker Activity (AID 2283072). The settings on record: primary human keratinocytes with fibroblasts; actives raise or lower the signal. The method, boiled down:
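ELISA quantifies TGF-b1 at 24 h post-dose in a primary human skin co-culture of keratinocytes and fibroblasts, with gain or loss judged against DMSO. Parallel SRB total-protein staining flags overt cytotoxicity.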

Read-out in experiment [3]: C-C motif chemokine 2 (Homo sapiens) (UniProt P13500)
The experiment is described as follows: BSK_KF3CT_MCP1: BioMAP Diversity Plus: KF3CT Assay for Monocyte Chemoattractant Protein 1 (MCP1/CCL2) Biomarker Activity (AID 2283073). The settings on record: primary human keratinocytes with fibroblasts; actives raise or lower the signal. A digest of the protocol: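 Human keratinocyte–foreskin fibroblast co-culture; MCP-1 measured by ELISA 24 h after dosing. Bidirectional fit vs DMSO; cytotoxicity tracked by SRB total protein in parallel cultures.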

Read-out in experiment [4]: Matrix Metallopeptidase 9 (MMP9), MMP9 (gene 4318)
In words: BSK_KF3CT_MMP9: BioMAP Diversity Plus: KF3CT Assay for Matrix Metallopeptidase 9 (MMP9) Biomarker Activity (AID 2283074).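 As to AC50: MMP9 protein level quantified by ELISA in the co-culture.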 The settings on record: primary human keratinocytes with fibroblasts; actives raise or lower the signal. A digest of the protocol: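 Values come from bidirectional fitting relative to DMSO of MMP-9 levels, which were measured by ELISA. Measurements were taken 24 h after chemical dosing of a keratinocyte and foreskin fibroblast co-culture.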

Read-out in experiment [5]: urokinase plasminogen activator (uPA), PLAU (gene 5328)
The experiment is described as follows: BSK_KF3CT_uPA: BioMAP Diversity Plus: KF3CT Assay for urokinase plasminogen activator (uPA) Biomarker Activity (AID 2283075). The settings on record: primary human keratinocytes with fibroblasts; actives raise or lower the signal. A digest of the protocol: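 Values derive from bidirectional fitting against DMSO controls. Keratinocyte/foreskin fibroblast co-cultures received chemical; 24 h later uPA was detected by ELISA, with SRB total-protein staining in parallel wells for overt cytotoxicity.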

Read-out in experiment [6]: CD40, CD40 (gene 958)
The experiment is described as follows: BSK_LPS_CD40: BioMAP Diversity Plus: LPS Assay for CD40 Biomarker Activity (AID 2283076). The settings on record: primary human HUVEC with PBMC; actives raise or lower the signal. A digest of the protocol:
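HUVEC plus PBMC co-culture stimulated with LPS; CD40 quantified by ELISA 24 h after compound dosing. Fitting was bidirectional relative to DMSO. SRB staining of parallel cultures flagged overt cytotoxicity.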

Read-out in experiment [7]: E-selectin (Homo sapiens) (UniProt P16581)
In words: BSK_LPS_Eselectin: BioMAP Diversity Plus: LPS Assay for Eselectin Biomarker Activity (AID 2283077). The settings on record: primary human HUVEC with PBMC; actives raise or lower the signal. The method, boiled down: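 Human umbilical vein endothelial cells co-cultured with PBMC under LPS stimulation; cell-surface E-selectin measured by ELISA 24 h after dosing. Change in either direction versus DMSO, with SRB total-protein staining in parallel cultures for cytotoxicity.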

Read-out in experiment [8]: Interleukin-8 (IL8), CXCL8 (gene 3576)
The experiment is described as follows: BSK_LPS_IL8: BioMAP Diversity Plus: LPS Assay for Interleukin-8 (IL8) Biomarker Activity (AID 2283078). The settings on record: primary human HUVEC with PBMC; actives raise or lower the signal. A digest of the protocol: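 Human umbilical vein endothelial cells co-cultured with PBMC, LPS-stimulated, exposed to compound for 24 h. IL-8 quantified by ELISA; fitted in both directions against DMSO, with SRB total-protein staining of parallel cultures for cytotoxicity.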

Experiment [9] can be described thus: BSK_LPS_SRB: Viability Assessment in the BioMAP Diversity Plus: LPS Assay (AID 2283079).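 Also: total protein by sulforhodamine B absorbance as a cytotoxicity measure; measured one day after compound addition; fitted in both directions against DMSO so loss or gain of signal counts.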 The settings on record: primary human HUVEC with PBMC. A digest of the protocol: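 Co-culture of human umbilical vein endothelial cells and PBMC, read 24 h after dosing. Total protein by 0.1% SRB staining after 10% TCA fixation, absorbance at 560 nm; bidirectional fit against DMSO.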

Read-out in experiment [10]: Interleukin-1 alpha (IL1a), IL1A (gene 3552)
The experiment is described as follows: BSK_LPS_IL1a: BioMAP Diversity Plus: LPS Assay for Interleukin-1 alpha (IL1a) Biomarker Activity (AID 2283080). The settings on record: primary human HUVEC with PBMC; actives raise or lower the signal. A digest of the protocol: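 Human umbilical vein endothelial cells co-cultured with PBMC and stimulated with LPS; IL-1a measured by ELISA 24 h after dosing. Bidirectional fitting against DMSO; cytotoxicity checked by SRB staining in parallel cultures.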

E-selectin (Homo sapiens), sequence (P16581 whole entry, looked up): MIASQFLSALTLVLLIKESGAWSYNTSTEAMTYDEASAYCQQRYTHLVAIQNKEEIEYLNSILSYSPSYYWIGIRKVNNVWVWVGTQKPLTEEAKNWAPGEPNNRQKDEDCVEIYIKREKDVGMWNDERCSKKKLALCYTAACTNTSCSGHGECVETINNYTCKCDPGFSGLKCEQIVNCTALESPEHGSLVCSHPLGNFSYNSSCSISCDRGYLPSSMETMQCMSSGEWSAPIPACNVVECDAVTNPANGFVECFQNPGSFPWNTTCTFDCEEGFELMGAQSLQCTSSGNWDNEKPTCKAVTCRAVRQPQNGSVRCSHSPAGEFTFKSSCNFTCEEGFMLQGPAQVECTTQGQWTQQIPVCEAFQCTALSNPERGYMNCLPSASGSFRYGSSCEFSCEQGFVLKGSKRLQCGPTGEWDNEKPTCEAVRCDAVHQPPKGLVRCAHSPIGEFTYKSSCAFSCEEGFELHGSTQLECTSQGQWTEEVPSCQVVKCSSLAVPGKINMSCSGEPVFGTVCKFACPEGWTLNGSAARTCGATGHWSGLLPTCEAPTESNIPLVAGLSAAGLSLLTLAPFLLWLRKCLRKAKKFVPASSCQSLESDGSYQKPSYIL

As for `O=C(N[C@H]1CN2CCC1CC2)c1ccc2c(c1)OCCO2`, the outcome in [1], in experiment [2], in [3], in [4], in [5] and in experiment [6] was inactive. In addition, the result in experiment [7], in [8], in experiment [9] and in experiment [10] was inactive.
As to `OC(Cc1ccccc1Cl)(Cn1[nH]cnc1=S)C1(Cl)CC1` (stereo unspecified), the AC50 was 11.1 µM (active) in experiment [1], 16.9 µM (active) in experiment [2] and 20 µM (active) in experiment [6]. For the same compound, the outcome in [3], in [4], in [5], in experiment [7], in experiment [8] and in experiment [9] was inactive. The outcome in experiment [10] was inactive.
As for `Oc1ccc(Cc2ccc(O)cc2)cc1`, the result in experiment [1], in experiment [2], in experiment [3], in experiment [4], in [5] and in experiment [6] was inactive. In addition, the result in experiment [7], in experiment [8], in experiment [9] and in experiment [10] was inactive.
Turning to `Cc1c([N+](=O)[O-])c(C)c([N+](=O)[O-])c(C(C)(C)C)c1[N+](=O)[O-]`, the outcome in experiment [1], in [2], in [5], in [6], in experiment [7] and in experiment [8] was inactive. In addition, the outcome in experiment [9] was inactive. The AC50 in experiment [3] is 34 µM (active); in experiment [4] it was 31.1 µM (active); in experiment [10] it was 11.4 µM (active).
With `COCC(=O)N(c1c(C)cccc1C)[C@H](C)C(=O)OC`, the result in experiment [1], in [2], in experiment [3], in experiment [4], in experiment [5] and in experiment [6] was inactive. The result in experiment [7], in experiment [8], in experiment [9] and in [10] was inactive.
As to `Cc1cc(C)cc(C)c1`, the outcome in experiment [1], in [2], in [3], in experiment [4], in experiment [5] and in experiment [6] was inactive. For the same compound, the result in [7], in experiment [8], in experiment [9] and in [10] was inactive.
Take `CC(C=O)Cc1ccc2c(c1)OCO2` (stereo unspecified): the outcome in experiment [1], in experiment [2], in experiment [3], in [4], in experiment [5] and in experiment [6] was inactive. The result in experiment [7], in experiment [8], in experiment [9] and in experiment [10] was inactive.
Turning to `O=S(=O)(c1ccc(Cl)cc1)c1cc(Cl)c(Cl)cc1Cl`, the AC50 was 12.7 µM (active) in experiment [1], 5.16 µM (active) in experiment [2] and 0.58 µM (active) in experiment [4]. In addition, the result in [3], in experiment [5], in [6], in experiment [7], in [8] and in [9] was inactive. The result in experiment [10] was inactive.
As to `Oc1cccc(-c2ccccc2)c1`, the AC50 was 35 µM (active) in [1]; 31.5 µM (active) in experiment [4]; 20 µM (active) in experiment [6]; 32.5 µM (active) in experiment [7]; 29.8 µM (active) in [9]. For the same compound, the outcome in experiment [2], in experiment [3], in [5], in experiment [8] and in [10] was inactive.
Take `CCC(C)(C#N)N=NC(C)(C#N)CC` (stereo unspecified): the outcome in experiment [1], in experiment [2], in [3], in experiment [4], in experiment [5] and in [6] was inactive. The result in experiment [7], in experiment [8], in experiment [9] and in experiment [10] was inactive.
`c1ccc2sc(SNC3CCCCC3)nc2c1`: the result in experiment [1], in experiment [2], in [3], in [4], in experiment [5] and in [6] was inactive. The result in [7], in [8] and in experiment [9] was inactive. In addition, in experiment [10], the AC50 is 30.2 µM (active).
In the case of `Cc1cc(C(C)(C)c2ccc(O)c(C)c2)ccc1O`, the AC50 in experiment [1] is 12.2 µM (active); in experiment [2], 10 µM (active); in experiment [4], 15.2 µM (active); in [6], 14.3 µM (active); in [9], 12.5 µM (active). Besides, the result in experiment [3], in experiment [5], in experiment [7], in experiment [8] and in experiment [10] was inactive.
Turning to `C#CCOC(=O)/C=C(C)/C=C/CC(C)CCCC(C)C` (stereo unspecified), the result in experiment [1], in experiment [2], in [3], in experiment [4], in experiment [5] and in [9] was inactive. Moreover, in experiment [10], the result was inactive. For the same compound, the AC50 in experiment [6] was 20 µM (active); in experiment [7], 20 µM (active); in experiment [8] it was 0.242 µM (active).
For the compound `CC(C)=CC1C(C(=O)OCc2cccc(Oc3ccccc3)c2)C1(C)C` (stereo unspecified), the AC50 in experiment [1] was 2.81 µM (active). Also, the outcome in experiment [2], in experiment [3], in [4], in [5], in [6] and in experiment [7] was inactive. For the same compound, the result in experiment [8], in [9] and in [10] was inactive.
In the case of `Clc1cccc(Cl)c1Cl`, the result in experiment [1], in experiment [2], in experiment [3], in experiment [5], in experiment [6] and in [7] was inactive. Besides, the result in experiment [8], in [9] and in experiment [10] was inactive.
Turning to `OCCCCO`, the outcome in experiment [1], in [4], in experiment [5], in experiment [6], in [7] and in experiment [8] was inactive. For the same compound, the outcome in experiment [9] and in experiment [10] was inactive.
Turning to `OCCN(CCO)CCO`, the outcome in experiment [1], in [2], in experiment [3], in experiment [4], in [5] and in experiment [6] was inactive. Further, the result in experiment [7], in experiment [8], in experiment [9] and in experiment [10] was inactive.
As for `Cc1cc(Cl)ccc1N`, the result in [1], in experiment [2], in [3], in [4], in [5] and in experiment [6] was inactive. Besides, the outcome in experiment [7], in experiment [8], in experiment [9] and in [10] was inactive.
Regarding `CC(C)(COCC1CO1)COCC1CO1` (stereo unspecified), the result in experiment [1], in experiment [2], in experiment [3], in experiment [4], in [5] and in experiment [6] was inactive. Besides, the result in experiment [7], in [8], in experiment [9] and in [10] was inactive.
In the case of `Cc1ccc2nc3sc(=O)sc3nc2c1`, the AC50 in experiment [1] is 2.5 µM (active); in experiment [6] it was 4.27 µM (active); in [7], 8.18 µM (active); in [9], 3.67 µM (active); in experiment [10], 7.83 µM (active). Also, the outcome in [2], in experiment [3], in experiment [5] and in [8] was inactive.
Turning to `CCOP(=S)(OCC)SCS(=O)(=O)C(C)(C)C`, the result in experiment [1], in experiment [2], in experiment [3], in experiment [4], in [5] and in [6] was inactive. For the same compound, the outcome in experiment [7], in [8], in [9] and in experiment [10] was inactive.

(Values after PubChem BioAssay (EPA / NIEHS).)
